Bioassay records as filed in PubChem BioAssay.
mIDH1 inhibitor – qHTS for Inhibitors of mutant isocitrate dehydrogenase 1 (IDH1): qHTS; Potency, µM (highest dose often 76.6 µM), inactives show at the highest dose activity change, negative = inhibition, most hits filed as inhibitors; IDH1-R132H enzyme, NADPH consumption, diaphorase/resazurin fluorescence; Isocitrate dehydrogenase [NADP] cytoplasmic (Homo sapiens), O75874; 390,000 tested, 0.093% active; further: potency means the concentration at half of the fitted maximal effect; on the % scale 0 is the no-effect control and ±100 the full control effect; nearly all actives have a fitted effect of over 65% in size
Target sequence (O75874 whole entry R132H, stated change not applied): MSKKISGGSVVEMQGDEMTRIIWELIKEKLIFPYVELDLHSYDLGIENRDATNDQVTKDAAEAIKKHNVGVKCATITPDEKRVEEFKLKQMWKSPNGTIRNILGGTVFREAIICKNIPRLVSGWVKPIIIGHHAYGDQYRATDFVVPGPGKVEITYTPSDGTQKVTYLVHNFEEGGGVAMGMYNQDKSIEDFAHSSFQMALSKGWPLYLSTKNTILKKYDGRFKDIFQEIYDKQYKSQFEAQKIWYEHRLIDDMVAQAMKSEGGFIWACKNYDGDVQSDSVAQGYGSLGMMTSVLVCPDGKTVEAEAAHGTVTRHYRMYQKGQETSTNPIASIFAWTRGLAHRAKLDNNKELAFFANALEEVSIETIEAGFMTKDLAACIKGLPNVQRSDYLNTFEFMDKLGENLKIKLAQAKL
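IDH1-R132H (0.5 ug/mL dispensed) in pH 7.5 Tris buffer was preincubated 30 min with compound, then given a substrate mix of 0.016 mM NADPH and 2 mM alpha-KG for 80 min at room temperature; remaining NADPH was read by diaphorase/resazurin fluorescence.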
Nrf2 activator – qHTS of Nrf2 Activators | AREc32 ARE-luciferase reporter (MCF7-derived line), luminescence, 24 h | Potency, µM (highest dose often 46.1 µM), inactives show at the highest dose activation, most hits filed as activators | 410,000 tested, 0.31% active | AID 624171, 2012; further: potency means the concentration at half of the fitted maximal effect; % of control where 0% means no effect; nearly all actives have a fitted effect of over 65% in size
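Luminescent ARE reporter assay in AREc32_Fluc cells: overnight plating at 37 deg C, 24 hr compound incubation, Steady-Glo added, 30 min RT before reading.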
Anesthetic bind – qHTS Assay for Identification of Novel General Anesthetics; Ferritin light chain (Equus caballus), P02791; Potency, µM (titrated, usually from 77.5 µM), for the others: top-dose activity change, negative = displacement, hits mostly inhibitors; AID 485281, 2010; 350,000 tested, 0.074% active; apoferritin/1-aminoanthracene competitive binding, fluorescence; further: potency means the concentration at half of the fitted maximal effect; on the % scale 0 is the no-effect control and ±100 the full control effect; nearly all actives have a fitted effect of over 20% in size
Target sequence (P02791 2-175 limits assumed): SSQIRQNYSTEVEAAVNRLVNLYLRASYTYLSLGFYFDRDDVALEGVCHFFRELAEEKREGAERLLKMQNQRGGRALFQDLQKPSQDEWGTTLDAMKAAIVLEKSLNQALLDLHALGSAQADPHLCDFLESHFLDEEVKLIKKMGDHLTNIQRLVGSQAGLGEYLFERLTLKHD
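Horse-spleen apoferritin (10 uM) in 50% saturated 1-aminoanthracene in PBS was incubated 10 min at room temperature with compound. Fluorescence (ex 380, em 535 nm) was normalized to free and bound 1-AMA, with concentration-response fitted by a four-parameter Hill equation.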
Nrf2 inh – Nrf2 qHTS screen for inhibitors; A549 ARE-Fluc reporter, luciferase luminescence, 18-24 h; Potency, µM (doses to about 46 µM), without a hit: at the top dose activity change, negative = inhibition, actives largely listed as inhibitors; 360,000 tested, 2.1% active; AID 504444, 2011; further: potency means the concentration at half of the fitted maximal effect; on the % scale 0 is the no-effect control and ±100 the full control effect; nearly all actives have a fitted effect of over 60% in size
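Nrf2 activity is the BugLite luminescence, read 15 min after reagent at room temperature, following CellTiter-Fluor cytotoxicity readout (30 min, 37C). Compound titrations were applied for 18-24 h to 5000 A549 ARE_Fluc cells/well in 5% FBS OPTI-MEM.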
Giardia killer – Small Molecules that selectively kill Giardia lamblia: qHTS; Giardia lamblia trophozoite viability; activity change, % at 7.66 µM, hits read low; 340,000 tested, 0.15% active; AID 540267, 2011; in the data active means activity change below about -80%; inconclusive means between about -30% and that limit;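 further: parasites exposed to compound for two days anaerobically before the ATP read; on the % scale 0 is the no-effect control and ±100 the full control effect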
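Giardia trophozoites, 100 cells per well, were exposed to compounds for 48 hrs at 37 deg C under anaerobic conditions; viability was then read as ATP content by bioluminescence after 15-30 min at room temperature.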
A549 viability – Nrf2 qHTS screen for inhibitors: counterscreen for cytotoxicity | A549 ARE-Fluc cells, CellTiter-Fluor viability, 18-24 h | Potency, µM (top dose mostly 46 µM), for inactives: at the highest dose activity change, negative = cytotoxicity, most hits filed as inhibitors | 390,000 tested, 0.16% active | AID 504648, 2011; further: potency means the concentration at half of the fitted maximal effect; on the % scale 0 is the no-effect control and ±100 the full control effect
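A549 ARE_Fluc cells in 5% FBS OPTI-MEM were exposed to compounds in concentration-response for 18-24 h at 37 deg C. Viability was read by CellTiter-Fluor fluorescence (Ex 405/Em 525) after 30 min, before the luciferase read.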
Resorufin autofl – qHTS for Inhibitors of mutant isocitrate dehydrogenase 1 (IDH1): Cherrypicks Autofluorescence Interference; shares compounds with mIDH1 inhibitor; inhibition of signal, % at 51.2 µM; 750 tested, under 10 active; Resorufin detection reagent fluorescence interference, cell-free;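 further: 0% = wells with normal resorufin and full inhibition = wells lacking resorufin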
WT IDH1 inh – qHTS for Inhibitors of mutant isocitrate dehydrogenase 1 (IDH1): Cherrypicks in WT IDH1; WT IDH1 enzyme, NADPH diaphorase/resazurin fluorescence; shares compounds with mIDH1 inhibitor; 750 tested, 9% active; Potency, µM (series often up to 115 µM), for inactives: at the highest dose activity change, negative = inhibition, hits mostly inhibitors;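 further: potency means the concentration at half of the fitted maximal effect; 0% = full WT IDH1 enzyme control and full inhibition = no enzyme wells; nearly all actives have a fitted effect of over 55% in size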
Target sequence (O75874 whole entry, looked up): as the sequence (O75874 whole entry R132H, stated change not applied) above, with H132R counted along it
mIDH1 confirm – qHTS for Inhibitors of mutant isocitrate dehydrogenase 1 (IDH1): Confirmation of Cherrypicks | shares compounds with mIDH1 inhibitor | IDH1 R132H enzyme, NADPH diaphorase/resazurin fluorescence | Potency, µM (top dose mostly 76.6 µM), for the others: top-dose activity change, negative = inhibition, hits mostly inhibitors | 750 tested, 83% active | AID 624002, 2012; further: potency means the concentration at half of the fitted maximal effect; nearly all actives have a fitted effect of over 50% in size
Numbers without * were called inactive; ? = inconclusive; nt = not tested or not shown; [ ] = dose if it differs, or a comment. Sampled rows, rich in hits. Any-hit rate of the full collection: about 2.3%. Unless noted, the call rests on the fitted dose curve; in most records, active means well fitted curve in the direction sought with a large enough effect; inconclusive means small, poorly fitted or top-dose-only effect, or another doubt; inactive means no such curve, though single readings can be large; an effect the other way counts as inactive or inconclusive.

SMILES | mIDH1 inhibitor | Nrf2 activator | Anesthetic bind | Nrf2 inh | Giardia killer | A549 viability | Resorufin autofl | WT IDH1 inh | mIDH1 confirm
NSc1nc(N)c2nc(-c3ccccc3)c(-c3ccccc3)nc2n1 | ? | 0% | 3% | -30% | 3 | -1% | 2 | 1% | 22µM*
COc1cc(N(C(=O)Cc2cccs2)C(C(=O)NC2CCCCC2)c2ccc(C)cc2)ccc1-n1cnnn1 (stereo unspecified) | 23µM* | -1% | -6% | 4% | 6 | -6% | -6 | 0% | 7.1µM*
O=C(Cn1c(=O)oc2cc(S(=O)(=O)NCc3ccccc3)ccc21)NCc1ccccc1Cl | -15% | -1% | -2% | nt | nt | 19% | nt | nt | nt
O=S(=O)(Nc1ccc(S(=O)(=O)Nc2nccs2)cc1)c1ccc(Br)cc1 | ? | -2% | -3% | -11% | -14 | -6% | 2 | 8% | 40µM*
CCOC(=O)c1c(NC(=O)CN2CCOCC2)sc2c1CCCC2 | 26µM* | 3% | ? | 11% | 5 | -1% | -7 | -10% | 20µM*
COc1ccccc1NC(=O)c1ncn(-c2ccccc2)n1 | nt | ? | -13% | ? | nt | 12% | nt | nt | nt
Cc1ccc(-c2ccc(/C=C3\C(=O)ON=C3c3ccccc3)o2)c([N+](=O)[O-])c1 | 52µM* | 0% | -15% | ? | 0 | ? | 7 | 79µM* | 35µM*
COc1cc(-c2nc3c(c(C)nn3-c3ccccc3)c3cc(OC)c(OC)cc23)ccc1O | ? | 0% | -1% | nt | 22 | 5% | 1 | 0% | 10µM*
CC(C)(C)c1ccc(C2NC(=O)c3n[nH]c(-c4cccs4)c32)cc1 (stereo unspecified) | ? | -1% | ? | ? | nt | -8% | 0 | 0% | 40µM*
Cc1cc(NC(=O)c2cccc(S(=O)(=O)N3CCCCCC3)c2)n(-c2ccccn2)n1 | 0% | 0% | -8% | nt | 6 | ? | nt | nt | nt
Cc1cc(C)cc(N(C(=O)CNC(=O)c2ccco2)C(C(=O)NC2CCCCC2)c2cccnc2)c1 (stereo unspecified) | ? | 0% | 3% | 5% | 14 | 5% | -2 | 0% | ?
CCOc1nc(NC(=O)NS(=O)(=O)Oc2ccccc2)nc(-c2ccccc2)n1 | -8% | 1% | -6% | ? | nt | -1% | nt | nt | nt
Cc1ccc(N(C(=O)c2snc(C(N)=O)c2N)C(C(=O)NC2CCCC2)c2ccc(C)o2)cc1 (stereo unspecified) | ? | 4% | -16% | ? | -6 | ? | -1 | 3% | 20µM*
COc1cc(C2(c3ccc(O)c(OC)c3)C(=O)Nc3c(Br)cc(Br)cc32)ccc1O | 52µM* | 13% | nt | ? | 5 | -9% | 0 | ? | 40µM*
CCC(C(=O)NCc1cccc(Br)c1)n1nc(C)c2c(C)n(-c3ccccc3)nc2c1=O (stereo unspecified) | 0% | 1% | -11% | ? | nt | -2% | nt | nt | nt
O=C(COc1ccccc1/C=C\c1[nH]c(=O)[nH]c(=O)c1[N+](=O)[O-])Nc1ccccc1 | 41µM* | -1%[9.22 µM] | -12% | -1% | -22 | -12% | -1 | ? | 40µM*
Cc1ccccc1/C=C/C(=O)c1ccc([N+](=O)[O-])o1 | ? | ? | nt | ? | 10 | -17% | -6 | 40µM* | ?
CCOc1ccc(NC(=O)c2c[nH]n3c(=O)cc(C4CCN(C(=O)OC(C)(C)C)CC4)nc23)cc1 | 52µM* | 0% | 4% | ? | -8 | ? | -13 | 50µM* | 25µM*
Cc1ccc2c(=O)cc(C(=O)Nc3ccc(S(=O)(=O)Nc4onc(C)c4C)cc3)oc2c1C | -3% | 0% | -10% | 12% | nt | 13% | nt | nt | nt
CC(=O)N1c2ccc(S(=O)(=O)N3CCC(C(=O)Nc4cccc(C)c4)CC3)cc2CC1C (stereo unspecified) | -8% | 0% | -7% | ? | -15 | -3% | nt | nt | nt
COc1ccc(CNC(=S)NC2CCCC2)cc1 | 7% | -1%[9.22 µM] | -8% | 43% | -1 | 14% | nt | nt | nt
CC(=O)N1CCc2c(sc3c2c(=O)n(-c2ccccc2)c(=O)n3Cc2ccccc2Cl)C1 | ? | 0% | -4% | ? | 1 | -3% | nt | nt | nt
COc1cc(C(=S)N2CCN(C(c3ccccc3)c3ccccc3)CC2)cc(OC)c1O | ? | 1% | -13% | -7% | -3 | -1% | -7 | 6% | 22µM*
CC(=O)OCC(=O)[C@@]1(O)[C@H](OC(C)=O)C[C@H]2[C@@H]3CCC4=CC(=O)C=C[C@]4(C)[C@@]3(F)[C@@H](O)C[C@@]21C | nt | nt | -7% | nt | nt | nt | nt | nt | nt
COc1ccc(-n2cc(-c3ccccc3)c3c(NC4CCCC4)ncnc32)cc1 | 32µM* | 0% | 50% | nt | nt | 11% | 0 | -14% | 14µM*
CC(=O)Nc1cccc(NC(=O)NC2CC(=O)N(c3ccc4c(c3)OCCO4)C2)c1 (stereo unspecified) | -4% | 0% | nt | nt | nt | nt | nt | nt | nt
O=C(COC(=O)Cn1cnc2ccccc2c1=O)Nc1ccc(Cl)cc1 | 14% | 0% | ? | 15% | 12 | 3% | nt | nt | nt
COc1ccc(CN(C(=O)Nc2cccc(Cl)c2)c2ccccn2)cc1OC | 9% | 7% | 208% | -5% | nt | -14% | nt | nt | nt
